# Assay results: ChEMBL document CHEMBL3433997, “St. Jude Leishmania screening dataset” (2016)
# Target: Glucose transporter (Leishmania mexicana) (UniProt O61059)
# Assay: ST_JUDE_LEISH: Cytotoxicity at 2uM final concentration against transgenic Leishmania Mexicana promastigotes LmGT2 that are glucose transport deficient and complemented with the L. Mexicana glucose transporter 2. Activity is measured by DNA content using SYBR green in vitro
# Assay type: functional
row,Structure (SMILES),inhibition [%]
1,CS(=O)(=O)CCNCc1nc(-c2ccc3ncnc(Nc4ccc(OCc5ccccc5)c(Cl)c4)c3c2)cs1,2.9
2,Cc1cccc2nc(-c3ccc(-c4cccc(CNCCN5CCNCC5)c4)cc3)[nH]c12,9.01
3,Cc1c(C(=O)Nc2cc(Sc3ccc(F)cc3)cc([N+](=O)[O-])c2)sc2ncn(Cc3ccccc3F)c(=O)c12,8.4
4,COc1ccc2ccc(F)c(CCN3CCC(NCc4cc5c(cn4)OCCO5)CC3)c2n1,22.4
5,O=C(N[C@@H](Cc1ccccc1)C(=O)NC1CCCc2ccccc21)c1ccc(O)c(-c2cccc(C(F)(F)F)c2)c1 (stereo not given in full),-1.61
6,CC(=O)Nc1ncc(C(=O)Nc2cccc(-c3cccc(-c4nc5ccccc5[nH]4)c3)c2)s1,6.64
7,CN(CCO)Cc1cccc(-c2ccc(NC(=O)c3cccc(C#N)c3)cc2)c1,-2.56
8,CCc1cc2c(N)nc(N)nc2nc1-c1ccccc1,0.81
9,C[C@@H](CC1CCCCC1)OC(=O)N[C@H]1CCN(C#N)C1,7.29
10,O=C(Cc1c[nH]cn1)Nc1cccc(-c2cccc(-c3nc4cc(F)ccc4[nH]3)c2)c1,-2.58
11,N=C1NC(c2ccccc2)(c2ccccc2)C(=O)N1C1CCCCC1,1.18
12,Nc1cc(-c2cccc(Cl)c2)nn1-c1ccnc2cc(Cl)ccc12,-4.37
13,Cc1cc(N[C@@H](Cc2ccccc2)C(=O)Nc2ccccc2)nc(Nc2ccccc2)n1,-0.05
14,O=C(Nc1ccc2oc(-c3ccc(Cl)cc3Cl)nc2c1)c1ccc([N+](=O)[O-])o1,11
15,CN(C)C(=S)N/N=C1/C(=O)Nc2ccc(OC(F)(F)F)cc21,0.75
16,COc1ccc(CN2CCCC(N3CC4(OC3=O)c3ccccc3-c3ccccc34)C2)c(O)c1 (stereo not given),4.18
17,COc1ccc(NC(=O)c2ccc(NC(=O)c3ccc(Cl)cc3)cc2)cc1N1CCN(C)CC1,3.5
18,Cc1cccc2nc(-c3ccc(-c4cccc(CN5CC(C)OC(C)C5)c4)s3)[nH]c12 (stereo not given),4.91
19,O=C(/C=C/c1cccc(OC(F)(F)F)c1)NCCCCCN1CCC(c2c[nH]c3ccccc23)CC1,-2.1
20,O=C(NCc1cccc(C(F)(F)F)c1)[C@@H]1CCCN1C(=O)c1ccc(O)c(-c2ccc(Cl)c(Cl)c2)c1,0.24
21,COc1cccc(-c2cc(C(=O)NC3CCC(N4CCC(c5ccccc5C)CC4)CC3)[nH]n2)c1 (stereo not given),5.13
22,O=C(Nc1cccc(C(F)(F)F)c1)Nc1ccc(F)c([N+](=O)[O-])c1,-0.74
23,COc1cc(Cc2cnc(N)nc2N)cc(OCCCCC#N)c1OC,5.77
24,CCCc1cc(Cc2cnc(N)nc2N)cc(CCC)c1O,1.49
25,CN(C)C(=O)c1cccc(COc2ccc(N3C(N)=NC(N)=NC3(C)C)cc2Cl)c1,-0.58
26,CC(=NNc1nc2ccccc2s1)c1ccccn1,3.21
27,CCN(CC)CCNc1ccnc2[nH]c3ccc(C)cc3c12,0.34
28,CCc1c[nH]c2c(N3CCCCS3(=O)=O)cc(C(=O)N[C@@H](Cc3ccccc3)[C@H](O)CNCc3cccc(OC)c3)cc12,-0.23
29,CN1C(=O)C(=NN=C(S)N2CCOCC2)c2ccccc21,12.7
30,c1ccc2sc(-c3csc(Nc4ccncc4)n3)nc2c1,6.37
